# Compound activity: PubChem, National Center for Advancing Translational Sciences (NCATS)
# The list is not random: actives were taken first. Their share in the collection is about 11%.
# HEK cytotox: kills HEK 293 cells; HEK 293 viability, ATP luminescence (CellTiter-Glo), 48-72 h; Potency, µM (series often up to 115 µM), inactives show at the highest dose activity change, negative = cytotoxicity, actives largely listed as inhibitors; hit rate 6.6% among 94,000; also: nearly all actives have a fitted effect of over 60% in size
#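 HEK 293 cells seeded at 250 cells/well were exposed to compound for 48 or 72 hr at 37 degree Celsius. Viability taken as ATP content by CellTiter-Glo luminescence.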
# NPR1 antag: antagonists of human natriuretic peptide receptor Npr1; P16066; HEK293 hNpr1 GloSensor cGMP, ANP-stimulated luminescence; Potency, µM (titrated, usually from 46.3 µM), for inactives: at the highest dose activity change, negative = inhibition, most hits filed as inhibitors; hit rate 1.6% among 76,000; calls by dose curve; also: nearly all actives have a fitted effect of over 60% in size
# Target sequence (P16066 whole entry, looked up): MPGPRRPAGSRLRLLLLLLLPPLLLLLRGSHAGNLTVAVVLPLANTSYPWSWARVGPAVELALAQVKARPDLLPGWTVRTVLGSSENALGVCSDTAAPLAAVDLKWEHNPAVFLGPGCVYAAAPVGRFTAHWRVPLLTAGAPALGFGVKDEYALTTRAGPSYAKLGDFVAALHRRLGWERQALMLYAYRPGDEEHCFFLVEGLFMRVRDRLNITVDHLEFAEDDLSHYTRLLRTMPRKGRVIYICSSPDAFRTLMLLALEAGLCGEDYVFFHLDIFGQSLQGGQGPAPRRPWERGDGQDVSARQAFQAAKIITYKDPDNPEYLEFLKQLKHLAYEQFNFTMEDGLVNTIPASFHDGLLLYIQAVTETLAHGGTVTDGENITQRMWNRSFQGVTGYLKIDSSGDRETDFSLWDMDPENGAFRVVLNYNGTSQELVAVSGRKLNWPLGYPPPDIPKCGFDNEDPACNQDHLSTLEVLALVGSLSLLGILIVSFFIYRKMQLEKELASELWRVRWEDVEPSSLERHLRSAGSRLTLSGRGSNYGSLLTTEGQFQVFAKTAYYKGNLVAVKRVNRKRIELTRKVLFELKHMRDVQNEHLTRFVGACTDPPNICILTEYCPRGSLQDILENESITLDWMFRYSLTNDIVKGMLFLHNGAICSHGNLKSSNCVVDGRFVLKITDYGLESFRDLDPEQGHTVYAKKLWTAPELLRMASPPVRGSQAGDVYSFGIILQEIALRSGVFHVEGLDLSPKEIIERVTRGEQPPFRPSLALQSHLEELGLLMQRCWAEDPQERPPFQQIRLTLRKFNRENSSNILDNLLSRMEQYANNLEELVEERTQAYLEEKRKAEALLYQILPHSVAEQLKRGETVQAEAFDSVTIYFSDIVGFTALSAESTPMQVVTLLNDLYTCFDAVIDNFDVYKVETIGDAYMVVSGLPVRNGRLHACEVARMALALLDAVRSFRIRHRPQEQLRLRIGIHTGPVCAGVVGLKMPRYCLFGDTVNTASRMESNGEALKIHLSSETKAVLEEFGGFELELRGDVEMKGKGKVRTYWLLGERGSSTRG
#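 Compound pre-incubated 30 min at room temperature on GloSensor-loaded HEK293 cells stably carrying hNpr1 and the pGS-40F cGMP biosensor. Stimulation uses hNppA at 0.1 nM final; luminescence is taken at baseline and 20 min post-agonist.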
# Luciferase inh: Photinus pyralis luciferase inhibition. purified P. pyralis luciferase, luminescence, biochemical. Potency, µM (titrated, usually from 115 µM), actives largely listed as inhibitors. hit rate 2.5% among 76,000. AID 1347043; also: nearly all actives have a fitted effect of over 65% in size
#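 Cell-free enzyme assay, 10nM P. pyralis luciferase, luciferin and ATP each at 10uM. Inhibition profiled over a 6-point titration, read as luminescence.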
# NIH3T3 tox: cytotoxic compounds in NIH 3T3 cells. NIH 3T3 viability, CellTiter-Glo ATP luminescence, 48-72 h. Potency, µM (titrated, usually from 96.7 µM), inactives show at the top dose activity change, negative = cytotoxicity, actives largely listed as inhibitors. hit rate 4.3% among 94,000. AID 1345082; also: nearly all actives have a fitted effect of over 55% in size
#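 Cytotoxicity is measured as loss of cellular ATP: NIH 3T3 cells (400/well) are exposed to compound for 48 or 72 hr at 37 °C, then CellTiter-Glo luminescence is imaged after 10 min at room temperature.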
# * marks the source's active call; other numbers are inactive results; i = inactive; ? = inconclusive; . = not tested or not shown; [ ] = remark or other dose. Unless noted, calls follow the shape of the dose curve; as a rule, active = well fitted curve in the direction sought with a large enough effect; inconclusive = small, poorly fitted or top-dose-only effect, or another doubt; inactive = no such curve, though single readings can be large; an effect the other way counts as inactive or inconclusive. % is scaled to controls: 0 for no effect and ±100 for the full control effect; potency is read from the fitted curve at half-maximal effect.
SMILES,HEK cytotox,NPR1 antag,Luciferase inh,NIH3T3 tox
Cc1cccc(NC(=O)c2cc(-c3ccc[nH]3)n[nH]2)c1,-2%,-18%,2µM*,-19%
Cc1cnc(CC2CCN(C(=O)C(C)c3ccccc3)CC2)n1Cc1ccc(F)cc1 (stereo unspecified),35µM*,-3%,i,?
COc1ccc(-c2noc(-c3nc(-c4ccccc4OC)no3)n2)cc1OC,-8%,3%,i,i
COc1ccc(Nc2ccnc(N3CCN(C(=O)Cc4ccc(F)cc4)CC3)n2)cc1,11µM*,.,.,25µM*
CC1(C)[C@H]2CC[C@@H](CNC(=O)c3ccncc3)[C@@H]1C2,?,-17%[70.6 µM],i,?
COc1cccc(-c2cc(C(=O)Nc3cccc(C(F)(F)F)c3)c3cnn(C)c3n2)c1,32µM*,.,.,?
COc1ncccc1-c1nc(-c2c(C)noc2C)cc2cc(CN(C)C)oc12,-25%[172 µM],-3%[70.6 µM],i,?
CN(C)CCCC(=O)N1Cc2ccccc2CC2(CCCCN2Cc2ccccc2)C1 (stereo unspecified),79µM*,.,.,?
Cn1cc(C(=O)Nc2ccc3c(c2)C(=O)N2CCC[C@H]2C(=O)N3)c2ccccc21,7%,1%,i,-19%
Cn1ncc2c(C(=O)NCCCc3ccccc3)cc(-c3cccc(F)c3)nc21,?,.,.,-23%
O=C(Cc1ccccc1F)N1CCOc2ccc(CN3CCc4ccccc4C3)cc2C1,45µM*,-29%,i,-28%
Cc1ccc(C)c(-c2cc3c(=O)n(CCNC(=O)c4ccc(F)cc4Cl)ccn3n2)c1,40µM*,-19%,i,32µM*
CN(C)C(=O)NCCNC(=O)c1ccc(-c2cccc(C(F)(F)F)c2)cc1,28µM*,.,.,?
CC1(C(=O)NCC2CCCO2)CCc2cnc(NCc3ccccc3)nc21 (stereo unspecified),-26%[172 µM],-5%[70.6 µM],i,50µM*
COc1ccc(Cl)cc1C(=O)N1CCCN(c2cc(-c3ccc(C)c(C)c3)[nH]n2)CC1,?,-20%,i,40µM*
COCc1cc(NCc2cccnc2Oc2cccc(C(F)(F)F)c2)ncn1,50µM*,-7%,i,-32%
O=C(NCc1cccc(Cl)c1)c1ccc2nnc(-c3cc(C(F)(F)F)cc(C(F)(F)F)c3)n2c1,14µM*,.,.,?
O=C(Nc1ccccc1)c1nnn2c1CN(Cc1ccccc1)C(=O)CC2,i,0%[70.6 µM],i,100µM*
COc1cccc(C(=O)NC(C(=O)N2CCCCC2)C2CCN(C(=O)c3ccc(F)cc3)CC2)c1 (stereo unspecified),i,6%,i,-2%
O=C(Cc1ccc(C(F)(F)F)cc1)NC1CCN(Cc2ccc(-c3ccsc3)cc2)C1 (stereo unspecified),35µM*,.,.,?
Cc1noc(-c2ccc(OC(F)(F)F)cc2)c1C(=O)NCCC(c1ccccc1)c1ccccc1,35µM*,-12%,i,?
O=C(N[C@@H]1CN(C(=O)CCc2c[nH]c3ccccc23)C[C@H]1CO)c1ccccc1,i,.,.,-8%
Cc1ccc([S+](=O)([O-])N2CCC(n3cc[nH]c3=O)CC2)cc1,i,.,.,?
CC(C)Cn1c(=O)c(C(=O)NC(C)C)nc2cccnc21,-3%[172 µM],.,.,-25%[138 µM]
CC(C)CNC(=O)N1CCCC(c2nc(CCOc3ccc(F)cc3)no2)C1 (stereo unspecified),40µM*,-20%,i,?
SMILES,HEK cytotox,NPR1 antag,Luciferase inh,NIH3T3 tox
COc1ccc(-n2cc(CN3CCCC(O)C3)c(-c3cccc(F)c3)n2)cc1 (stereo unspecified),?,0%,28µM*,?
Cc1cc(C)cc(-c2ccc(CN3CCCC3C(=O)NCc3cccnc3)cc2)c1 (stereo unspecified),50µM*,.,.,?
CCC1CN(Cc2cn(Cc3ccccc3)nc2-c2cc3ccccc3o2)CCO1 (stereo unspecified),?,2%,i,?
O=C(C[C@@H]1C[C@@H]2C=C[C@H]1C2)NCc1cccnc1-n1cnc2ccccc21,-22%,0%,i,-20%
COc1ccc(-c2cccc(C(=O)N3CCN(C(=O)c4ccccc4Cl)CC3)c2)nn1,-10%,.,.,-27%
CC(=O)N1CC(CO)C2(CCN(C(=O)c3cccc(Br)c3)CC2)C1 (stereo unspecified),1%,0%,i,-9%
O=C(NC1CCCN(c2cc(-c3ccc(F)cc3)[nH]n2)C1)c1ccccc1Br (stereo unspecified),?,-18%,i,?
Cc1c(-c2ccccc2F)[nH]c2ccc(CNC(=O)CN3CC(=O)NC3=O)cc12,?,-5%,16µM*,?
COc1ccc(-c2ccc(C(=O)NC3CCOCC3)cc2)nn1,-3%[172 µM],.,.,-30%[138 µM]
COCc1nc(-c2ccc(OC3CN(C(=O)Cc4ccccc4)C3)cc2)no1,?,-24%,i,?
Cc1noc(C)c1[S+](=O)([O-])NC1CCN(c2nc3ncccc3o2)C1 (stereo unspecified),-1%,.,.,-16%
Cc1nnc2ccc(N3CCC(NC(=O)c4ccc(F)cc4)CC3)nn12,-20%,.,.,-27%
O=C(c1ccc(Cl)nc1)N1CCCC(C(=O)N2CCCC2c2nc3ccncc3[nH]2)C1 (stereo unspecified),-9%,.,.,-18%
Cc1cccc(NC(=O)N2CCC(Cc3nc(-c4ccccc4)n[nH]3)CC2)c1,i,1%,i,-13%
Cc1ccccc1C(=O)N1CCC2(CC1)Cc1ccccc1NC2=O,35µM*,25%,i,?
COc1ccc(C(=O)N2CCCN(c3cc(-c4ccc(OC)cc4)[nH]n3)CC2)cc1,?,-21%,i,-27%
CC1(COc2ccccc2)COc2ccc(C(=O)NCCOc3ccccc3)cc2N1 (stereo unspecified),79µM*,?,i,?
Cc1nc(-c2ccc(Cl)cc2)n(Cc2ccc(F)c(F)c2)c(=O)c1CCO,45µM*,-23%,i,?
Cc1cc(-c2ccnc(-c3nnc(C)n3CCN3CCOCC3)c2)ccn1,-6%[172 µM],1%[70.6 µM],i,89µM*
CC1(CNc2ccccc2)COc2ccc(C(=O)NCCOc3ccccc3)cc2N1 (stereo unspecified),40µM*,?,?,32µM*
COCC1CN(C)CC12CCN(S(=O)(=O)c1cccc(OC)c1)CC2 (stereo unspecified),?,-17%,i,?
Cc1cn2nc(C(=O)N3CCN(C(=O)c4ccc(C)s4)CC3)cc2c(=O)[nH]1,1%,-3%,i,i
